Results reported in PubChem BioAssay (NCI).
Compounds without any hit were thinned out: in the full panel of roughly 83,000, 20% have a hit.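 Treatment: one concentration, 48 hours, 96-well format. Scoring: percent growth, with anything below 10 considered active.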 A number with no mark means an inactive call. Activity calls are given as the source filed them.

system: SNB-19 CNS; assay: NCI-60 one-dose screen, 48 h (100 = growth as untreated, 0 = no growth, -100 = all killed); details: 10 µM unless noted
Protocol: Growth inhibition of the SNB-19 human tumor cell line is measured as a screen for anti-cancer activity. Cells are grown in 96 well plates and exposed to the test compound for 48 hours. Compounds are tested at a single concentration, which is 10^-5 M for most compounds. The reported endpoint is percent growth (GI% or GIPRCNT), where numbers from 0 - 100% represent growth inhibition, and numbers from -100% - 0 represent cell death. For example, a value of 40 represents 60% growth inhibition. A value of 0 means no net growth occurred over the course of the experiment. A value of -40 indicates 40% of cells at the beginning of the experiment died by the end of the experiment. A value of -100 means all cells are dead at the end of the experiment.
NCI-60 Human Tumor Cell Lines Screen was performed using the standard one-dose NCI protocol, which is described in more detail at https://dtp.cancer.gov/discovery_development/nci-60/default.htm.
Compounds with GIPRCNT values below 10 were considered active. Activity score was based on GIPRCNT using the following formula: […]
Score is 0 for GIPRCNT values of 100 or above, 50 for GIPRCNT values of 0, and 100 for GIPRCNT values of -100.

Going from `CCCCOc1nc2cc(Cl)ccc2cc1/C=C/c1cc(/C=C/c2cc3ccc(Cl)cc3nc2OCCCC)n(-c2ccccc2)n1` to `O=C(CNc1nc(-c2ccc(Cl)cc2)cs1)Nc1ccc(-c2nc3ccccc3s2)cc1`, the growth rises from 69.9% to 98.2%.

First: Cc1nc(NC(=O)N2CCC[C@H]2C(N)=O)sc1-c1ccnc(C(C)(C)C(F)(F)F)c1
Second: CC#CC(=O)N1CCC[C@H]1c1nc(-c2ccc(C(=O)Nc3ccccn3)cc2)c2c(N)nccn12
The growth of the first is lower: 66.1% for the first, 90.6% for the second.

Going from `CO[C@H]1C[C@@H]2CC[C@@H](C)[C@@](O)(O2)C(=O)C(=O)N2CCCC[C@H]2C(=O)O[C@H]([C@H](C)C[C@@H]2CC[C@@H](O)[C@H](OC)C2)CC(=O)[C@H](C)/C=C(\C)[C@@H](O)[C@@H](OC)C(=O)[C@H](C)C[C@H](C)\C=C/C=C/C=C/1C` to `COc1cc(-c2nc(C(=O)NCC(=O)O)nn2-c2ccc(Cl)cc2)cc(OC)c1OC`, the growth rises from 39.4% to 109%.

Going from `C[C@H](NC(=O)c1c(N)nn2cccnc12)c1cc2cccc(C#Cc3cnn(C)c3)c2c(=O)n1-c1ccccc1` to `COc1c(C(NC(=O)c2ccccc2)c2sccc2C)cc(Cl)c2cccnc12` (stereo not given), the growth rises from 39.3% to 118%.

Compared with `CN(C[C@@H]1COCCO1)S(=O)(=O)Nc1ccc2ccc3ncc(-c4cnn(C)c4)cc3c(=O)c2c1`, `O=C(c1c(F)ccc(NS(=O)(=O)N2CC[C@@H](F)C2)c1F)c1c[nH]c2ncc(-c3cnc(C4CC4)nc3)cc12` is lower in growth: 80.7% for the first, 52.8% for the second.

Compared with `COC(=O)Nc1nc2ccc(C(=O)c3ccc(N(C)C4COC4)cc3)cc2[nH]1`, `C[C@@H](N)c1ccc(C(=O)Nc2ccnc3[nH]ccc23)cc1` is higher in growth: 26.9% for the first, 60.7% for the second.

Going from `Cc1[nH]n(C(N)=S)c(=O)c1N=Nc1ccc(S(=O)(=O)Nc2ccncn2)cc1` to `Cc1cc(NCC(=O)Nc2ccc(-c3nc4ccccc4s3)cc2)no1`, the growth falls from 99.8% to 96.5%.

Going from `CC(C)OP(=O)(CCC(=O)c1c[nH]c2ccccc12)OC(C)C` to `COc1ccc(-c2cc3c(oc2=O)-c2ccccc2OC3OC(C)=O)cc1` (stereo not given), the growth falls from 104% to 98%.

Compared with `O=C1C=CC2(NN=C(c3ccccc3)N2c2cccc(Cl)c2)C(Cl)=C1` (stereo not given), `O=C1CC(c2cccc(F)c2)c2c(n[nH]c2-c2ccc(Cl)cc2)N1` (stereo not given) is higher in growth: 94.3% for the first, 99.3% for the second.

Compared with `CCCCCCCCCNCCCCCCCCC`, `Clc1ccc2c(NCCCNCc3ccc4c(c3)OCO4)ccnc2c1` is higher in growth: 82.2% for the first, 88.7% for the second.

Going from `Cn1cnc2c(F)c(Nc3ccc(Br)cc3Cl)c(C(=O)NOCCO)cc21` to `CNC(=O)c1cc(COc2nnc(Nc3ccc(Cl)cc3)c3ccoc23)ccn1`, the growth falls from 52.3% to 19.6%.

Going from `C=CCCCOC1[C@H](OCc2ccccc2)C(OCc2ccccc2)C(OC)O[C@@H]1CNC(=O)c1cccc(I)c1` (stereo not given in full) to `O=C(Cc1ccc(-c2ccc(OCCN3CCOCC3)cc2)cn1)NCc1ccccc1`, the growth falls from 49.9% to 14.1%.

Going from `Nc1c(C(=O)c2ccccc2)sc2nc(-c3cccs3)ccc12` to `O=C(Cn1ccnc1)Nc1ccc(-c2nc3ccccc3s2)cc1`, the growth rises from 36.1% to 76.5%.

Going from `CNc1ncc2cc(-c3cc(NC(=O)NCCC(C)(C)C)c(F)cc3C)c(C)nc2n1` to `Cn1nccc1Nc1nccc(-c2ccn([C@H](CO)c3ccc(Cl)c(F)c3)c(=O)c2)n1`, the growth rises from 23.6% to 94.1%.

Going from `Cc1sc2c(c1C)c(=O)nc1c(-c3nc(-c4ccccc4)cs3)n[nH]n12` to `CN1CCN(c2nc(C3=C(c4c[nH]c5ccccc45)C(=O)NC3=O)c3ccccc3n2)CC1`, the growth falls from 102% to 87.5%.

Going from `CC(=O)O[C@]1(C)C[C@H](O)[C@]2(O)C=CO[C@H](O[C@@H]3O[C@H](CO)[C@@H](O)[C@H](O)[C@H]3O)[C@@H]21` to `COC(=O)[C@@H](C)CNS(=O)(=O)N(c1cc(C(F)(F)F)cc(C(F)(F)F)c1)C1CCN(Cc2ccc(F)cc2)CC1`, the growth falls from 99.6% to 67.7%.

In the case of `COc1cc2c(cc1OCCCCN1CCN(CC(=O)Nc3ccc(Cl)cc3C(=O)c3ccccc3Cl)CC1)N=CC1CCCN1C2=O` (stereo not given), the growth is reported as -57.3% (active).
For `Cc1c(CN2CCN(C(=O)[C@H](C)O)CC2)sc2c(N3CCOCC3)nc(-c3cnc(N)nc3)nc12`, the growth was 3.17% (active).
For `Cc1nc2cc(-c3nn(C(C)C)c4ncnc(N)c34)ccc2o1`, the growth was -4.62% (active).
In the case of `CNC(=O)c1cc(Oc2ccc(NC(=O)Nc3cc(C(C)(C)C)nn3-c3ccc4ncccc4c3)c(F)c2)ccn1`, the growth is reported as 1.45% (active).
`COC(=O)CNC(=O)[C@@H](OC)[C@@H]1Cc2cc3cc(OC4CC(OC5CC(O)C(O)C(C)O5)C(O)C(C)O4)c(C)c(O)c3c(O)c2C(=O)[C@H]1OC1CC(OC2CC(OC3CC(C)(O)C(O)C(C)O3)C(O)C(C)O2)C(O)C(C)O1` (stereo not given in full) was tested, and the growth was 9.4% (active).
For `Cc1nc(Nc2n[nH]c3c2CN(C(=O)N[C@H](CN(C)C)c2ccccc2)C3(C)C)c2sccc2n1`, the growth was 0.125% (active).
`CN1C/C=C\CCOc2cccc(c2)-c2ccnc(n2)Nc2cccc(c2)C1` was tested, and the growth was 0.69% (active).
`COC(=O)[C@]12CC[C@@H](C)[C@H](C)[C@@H]1C1=CC[C@@H]3[C@@]4(C)C(C=O)=C[C@@](C)(COS(C)(=O)=O)C4=CC[C@@]3(C)[C@]1(C)CC2` was tested, and the growth was -5.33% (active).
